PubChem BioAssay AID905 (National Center for Advancing Translational Sciences (NCATS), 2007)
Some of the results follow. Inconclusive results are not listed. Values without a mark were called inactive. Calls come from the whole dose curve; as a rule, active = well fitted curve in the direction sought with a large enough effect; inconclusive = small, poorly fitted or top-dose-only effect, or another doubt; inactive = no such curve, though single readings can be large or run the other way.

Experiment: Cell Viability - CRE-beta lactamase CHO cell - 24 hr assay
Details: CRE-bla CHO viability, ATP luminescence; series mostly up to 46.1 µM; activity, negative = viability loss: at the top concentration
From the text: NIH Molecular Libraries Screening Centers Network [MLSCN] NIH Chemical Genomics Center [NCGC] National Institutes of Environmental Health Sciences [NIEHS] National Toxicology Program [NTP] MLSCN Grant: 1X01MH079867-01 Assay Provider: Marshall W. Nirenberg, U.S. National Heart, Lung and Blood Institute NCGC Assay Overview: We have developed a 1536-well cell-based assay for quantitative high throughput screening (qHTS) against a number of cell lines to determine in vitro cytotoxicity of small molecules. This particular assay uses CRE-bla CHO cell line from Invitrogen.
NCGC Assay Protocol Summary: The CellTiter-Glo luminescent cell viability assay (Promega) is a homogeneous method to measure the number of viable cells in culture. The end point readout of this assay is based on quantitation of intracellular ATP, an indicator of metabolic activity, using the luciferase reaction. Luciferase catalyzes the oxidation of beetle Luciferin to oxyluciferin and light in the presence of ATP. The luminescent signal is proportional to amount of ATP present. Using the CellTiter-Glo luminescent cell viability assay, the amount of cellular ATP was measured in the CRE-bla CHO cell line with complete culture medium following compound treatment for 24 hours. The assay was performed in opaque white Kalypsys 1536-well plates. In the screen, tamoxifen was used as positive control. The selected compounds were measured for their ability to cause acute toxicity in the cell line, as reflected by a decrease in intracellular ATP levels, in a concentration-dependent manner. Data were normalized to the controls for basal activity (DMSO only) and 100% inhibition (100 uM tamoxifen). AC50 values were determined from concentration-response data modeled with the standard Hill equation. NCGC Assay Protocol Summary 1. Reagent; 5 uL; 2000 CHO cells/well 2. Time; overnight; 37 C incubation 3. Compounds; 23 nL; 5.9 nM to 46 uM 4. Controls; 23 nL; Tamoxifen 4.5 nM to 92 uM 5. Time; 24 hr; 37 C incubation 6. Reagent; 5 uL; CellTiter Glo reagent 7. Time; 20 min; Room Temperature 8. Detection; Luminescence; Viewlux plate reader Keywords: cell viability, cytotoxicity, CHO cell line, luminescence, MLSMR, MLSCN, NIH Roadmap, qHTS, NCGC

Row | Structure (SMILES) | activity, negative = viability loss [%]
1 | Cc1nc(SCC(=O)Nc2cc(C)on2)c2c3c(sc2n1)CCCC3 | 8.55
2 | COc1ccc(CCNC(=O)CSc2nc(C)nc3c2oc2ccccc23)cc1OC | -6.91
3 | CC1CCc2sc3nc(N4CCN(CCO)CC4)n4ncnc4c3c2C1 (stereo not given) | -12.9
4 | Cc1nn(-c2ccccc2)c2sc(C(=O)N(Cc3ccco3)C(C)C(=O)NC(C)(C)C)cc12 (stereo not given) | -40.7
5 | CCc1nc(Nc2ccc3nccnc3c2)c2oc3ccccc3c2n1 | -12.5
